Each structure is given as a SMILES string. The source made the active and inactive calls. How the source made its calls: active means hit-call score of the fitted dose curve at least 0.9, where 1 is the maximum; inactive means score below 0.9.

This test can be described thus: APR_HepG2_MitoticArrest_72hr: Apredica 72-hour HepG2 Assay for Mitotic Arrest (AID 2282918). The conditions noted are these: high-content imaging, actives raise or lower the signal. The protocol: APR_HepG2_72hr is a cell-based, multiplexed-readout assay that uses HepG2, a human liver cell line, with measurements taken at 72 hours after chemical dosing in a 384-well plate.APR_HepG2_MitoticArrest_72hr is one of 10 assay component(s) measured or calculated from the APR_HepG2_72hr assay. It is designed to make measurements of cell phenotype, a form of morphology reporter, as detected with fluorescence intensity signals by HCS Fluorescent Imaging technology.Data from the assay component APR_HepG2_MitoticArrest_72hr was analyzed into 1 assay endpoint. This assay endpoint, APR_HepG2_MitoticArrest_72hr, was analyzed with bidirectional fitting relative to DMSO as the negative control and baseline of activity. Using a type of morphology reporter, measures of protein for gain or loss-of-signal activity can be used to understand the signaling at the pathway-level as they relate to the gene . Furthermore, this assay endpoint can be referred to as a primary readout, because this assay has produced multiple assay endpoints where this one serves a signaling function. To generalize the intended target to other relatable targets, this assay endpoint is annotated to the cell cycle intended target family, where the subfamily is arrest.
Cells were treated with dimethyl sulfoxide (DMSO) as a solvent control at a final concentration of 0.5% v/v or with compounds in DMSO with a resulting final DMSO concentration of 0.5% v/v. Compound treatment was done at concentrations of 0.39, 0.78, 1.56, 3.12, 6.24, 12.5, 25, 50, 100, and 200 uM in duplicate on each plate. Cells were treated with compounds for 1, 24, or 72 hr. Carbonyl […] m-chloro-phenylhydrazone (CCCP) and taxol were used as positive controls for mitochondrial function and cytoskeletal stability, respectively; DMSO served as the negative control for this experiment. Cells were fixed by the direct addition of 50 uL formaldehyde in Hank's Balanced Salt Solution (HBSS) to a final concentration of 3.7%. After incubation in the fixation medium for 30 min at room temperature (293-298 K), cells were rinsed twice with HBSS and treated with cell permeabilization buffer (16 uL of 0.5% Triton X-100) for 10 min at room temperature (293-298 K) before labeling. For mitochondrial membrane potential and mitochondrial measurements, pre-fixed cells were incubated with 50 uL of MitoTracker Red CMXRos (Invitrogen) at a concentration of 250 nM for 30 min before fixation. In the remaining cases, post-fixed cells were labeled by incubation with a multiplexed mixture of primary antibodies in HBSS for 60 min at room temperature (293-298 K) to detect immunoreactivity of c-Jun (1:500), phospho-histone H3 (1:100), phospho-histone H2A.x (1:200), p53 (1:400), alpha-tubulin (1:200) and Hoechst 33342 (2 ug/mL). Cells were labeled for multiplexed imaging on two separate plates: a) Hoechst 33342, MitoTracker Red, phospho-histone H3, and alpha-tubulin, and b) Hoechst 33342, phospho-histone H2A.x, and c-Jun. A final rinse with HBSS (50 uL) was performed before analysis. The primary and secondary antibodies for the proteins were phospho-histone H3 (rabbit anti-phospho-histone H3 and FITC-donkey anti-rabbit IgG), phospho-histone H2A.x (mouse anti-phospho-histone H2A.x and FITC-donkey anti-mouse IgG), c-Jun (rabbit anti-phospho-c-Jun and Cy3-donkey anti-rabbit IgG), p53 (sheep anti-p53 and Cy5-donkey anti-sheep IgG), alpha-tubulin (mouse anti-alpha-tubulin and Cy5-donkey anti-mouse IgG). These antibodies are available as the CellCiphr HepG2 assay kit (Millipore).Digital images of each well were captured using a Cellomics ArrayScan VTI (Thermo Scientific Cellomics) (0.8 NA objective, 0.63x optical coupler, and XF-93 filter set) at 20x magnification. The images were acquired using the autofocus feature of the ArrayScan instrument, which entails the following steps. First, the camera focuses on channel 1 (Hoechst 33342), where nuclei are identified. Second, a Z offset of 1 um is used for capturing mitochondria (MitoTracker Red). […]
`Clc1cccc(Cl)c1`: the outcome was inactive.
One may read the AC50 as the concentration giving half of the maximal activity seen. For `O=C(O)C1(c2ccc3c(c2)OC[C@H](Cc2ccc(-c4ccccc4)cc2)[C@H]3O)CCCC1`, the half-maximal activity concentration (AC50) is 105 µM (active).
With `CCCCCCCCCCCCc1cccc(S(=O)(=O)O)c1`, the molecule was classed as inactive.
In the case of `N#Cc1cccnc1`, the call was inactive.
Regarding `O=C(N[C@H]1CN2CCC1CC2)c1ccc2c(c1)OCCO2`, the result was inactive.
Same read-out and setting: with `CC(C)(C)c1ccccc1O` the entry was “inactive”; with `OCCN(CCO)CCO`, “inactive”.
On the same count and under the same terms, with `CC(C)O.CC(C)O.OCCN(CCO)CCO.OCCN(CCO)CCO.[Ti]` the entry was “inactive”.
As to `CN(C)C(=S)S`, the AC50 is 0.125 µM (active).
For `Oc1cc(Cl)c(Cl)cc1Cl`, the AC50 was 29.5 µM (active).
`Clc1cccc(Cl)c1Cl`: the molecule was called inactive.
Take `Oc1c(Cl)cc(Cl)cc1Cl`: the half-maximal activity concentration (AC50) is 50 µM (active).
As for `Cc1cc(C)cc(C)c1`, the result was inactive.
